A selection: hits, their analogues and other compounds. The true share with any hit is near 2.3%.
UBC13 inh: inhibitors of human UBC13 polyubiquitin chain formation | P61088 | TR-FRET | inhibition, % at 20 µM | 330,000 compounds, 0.47% hits; in the data active = inhibition above about 45%, passing the limit was not always enough
MEKK3 PB1 HTS: raises or lowers MEK5 binding to the human MEKK3 PB1 domain | bead-based flow cytometry, Alexa488-MEK5 binding to MEKK3; actives lie on both sides; 0 = blocked by unlabeled MEK5, 100 = vehicle | binding response (% of control), % at 10 µM | Q99759 | AID 1529 | 290,000 compounds, 1.4% hits;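 active = binding response more than 3 SD above or below the average of its plate-row segment, actives on both sides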;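 also: Alexa488 bead fluorescence after subtracting the streptavidin-only scavenger bead signal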
Target sequence (Q99759 whole entry, looked up, the tested form may be a part): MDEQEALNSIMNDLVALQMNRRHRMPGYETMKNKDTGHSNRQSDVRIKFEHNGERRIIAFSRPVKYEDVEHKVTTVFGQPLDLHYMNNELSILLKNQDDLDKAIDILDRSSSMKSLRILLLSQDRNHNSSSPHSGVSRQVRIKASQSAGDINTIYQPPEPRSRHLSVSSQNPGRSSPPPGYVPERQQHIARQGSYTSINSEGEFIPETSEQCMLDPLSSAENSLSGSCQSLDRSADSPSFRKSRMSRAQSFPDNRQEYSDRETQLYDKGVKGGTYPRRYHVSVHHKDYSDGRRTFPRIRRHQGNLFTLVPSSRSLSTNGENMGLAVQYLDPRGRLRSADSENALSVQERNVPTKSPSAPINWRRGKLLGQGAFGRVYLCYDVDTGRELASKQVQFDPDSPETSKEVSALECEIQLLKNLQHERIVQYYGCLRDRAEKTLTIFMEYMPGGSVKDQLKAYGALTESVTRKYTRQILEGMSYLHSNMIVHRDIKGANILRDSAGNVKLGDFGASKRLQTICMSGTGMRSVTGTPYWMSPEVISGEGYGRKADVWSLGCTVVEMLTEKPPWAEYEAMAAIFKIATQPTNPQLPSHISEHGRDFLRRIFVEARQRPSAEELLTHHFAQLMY
MEKK2wt PB1 HTS: raises or lowers MEK5 binding to wildtype human MEKK2 PB1 domain. bead flow cytometry, Alexa488-MEK5 binding to MEKK2 WT; actives lie on both sides. 290,000 compounds, 1.1% hits. binding response (% of control), % at 10 µM; in the data active = binding response below about 67% or above about 130%
MEKK2 mut-MEK5: signal of MEK5 binding to mutant human MEKK2 PB1 domain. bead flow cytometry, Alexa488-MEK5 binding to MEKK2 mutant. percent response, % at 10 µM. 290,000 compounds, 0.35% hits. AID 1530; in the data active = percent response above about 24%, passing the limit was not always enough
MEKK2wt confirm: raises or lowers MEK5 binding to wildtype human MEKK2, retest; shares compounds with MEKK3 PB1 HTS; bead flow cytometry, Alexa488-MEK5 binding to MEKK2 WT; actives lie on both sides; binding response (% of control), % at 10 µM; 5,900 compounds, 2.4% hits; in the data active = binding response below about 16% or above about 210%; inactive = in between
MEKK2mut confirm: signal of MEK5 binding to mutant human MEKK2, retest; 5,900 compounds, 2% hits; AID 1893; shares compounds with MEKK3 PB1 HTS; bead flow cytometry, Alexa488-MEK5 binding to MEKK2 mutant; percent response, % at 10 µM; in the data active = percent response mostly above about 71%, no sharp cut-off; inactive = mostly below about 38%;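 also: higher means compound restores mutant binding toward wildtype level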
MEKK3 confirm: MEKK3-MEK5 PB1 inhibition, single concentration confirmation. shares compounds with MEKK3 PB1 HTS. bead flow cytometry, Alexa488-MEK5 binding to MEKK3; hits give low values. binding response (% of control), % at 10 µM. 5,900 compounds, 1.8% hits;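 active = binding response below 72% of control, or above a set upper limit, though filed actives all read lower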;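 also: 100% = DMSO only wells and 0% = binding blocked by excess unlabeled MEK5; lower values mean stronger disruption of MEK5 binding to MEKK3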
Numbers without * were called inactive; x = no result given; [ ] = dose if it differs, or a comment.

SMILES	UBC13 inh	MEKK3 PB1 HTS	MEKK2wt PB1 HTS	MEKK2 mut-MEK5	MEKK2wt confirm	MEKK2mut confirm	MEKK3 confirm
N#C/C(=C\C=C\c1ccccc1[N+](=O)[O-])c1nc(-c2ccc3c(c2)OCO3)cs1	-58.1	104.0	24.0*	30.0*	93.0	-4.0	96.0
COc1ccc(C(=O)NCc2nnc(SCC(=O)N3CCCc4ccccc43)o2)cc1OC	-0.3	99.0	103.0	1.0	x	x	x
C=CCNC(=S)NNc1nc2c(c(=O)[nH]1)C1(CCCC1)Cc1ccccc1-2	2.9	142.0*	108.0	0.0	102.0	-3.0	102.0
CC1CCC2C(=O)N(c3ccccc3OC(=O)c3ccccc3F)C(=O)C2C1 (centres undefined)	-3.3	143.0*	127.0	6.0	95.0	-5.0	101.0
CCN1CCN(c2ccc(S(=O)(=O)N3CCCCC3)cc2NC(=O)COc2ccc(F)cc2Cl)CC1	14.2	102.0	139.0*	21.0	131.0	18.0	103.0
Cc1ccc(NC(=O)c2cc(S(=O)(=O)NCCC3=CCCCC3)ccc2F)cc1	7.5	128.0*	109.0	0.0	98.0	-6.0	104.0
COc1ccc(OC)c(-n2c(=O)c3ccccc3c3ccccc3c2=O)c1	-15.9	72.0*[inhibitor]	99.0	0.0	98.0	1.0	98.0
CCOc1ccccc1N1CCN(CC(=O)NCCc2ccc(S(N)(=O)=O)cc2)CC1	1.3	96.0	87.0	-9.0	x	x	x
Cc1ccc(C(=O)NCCS(=O)(=O)N2CCN(c3ccccc3F)CC2)cc1[N+](=O)[O-]	-13.6	101.0	103.0	-3.0	x	x	x
COc1ccc(CNC(=O)CN(C)S(=O)(=O)c2ccc3c(c2)OCCO3)cc1OC	12.2	x	x	x	x	x	x
COc1ccc(C(N)CCc2ccco2)cc1 (centres undefined)	7.3	113.0	132.0	27.0*	119.0	15.0	98.0
Cc1ccc(NC(=O)COC(=O)[C@H](C)NC(=O)c2ccccc2)cc1S(=O)(=O)N1CCOCC1	18.5	104.0	106.0	1.0	x	x	x
Cn1nnc2ccccc2c1=O	10.3	141.0*	129.0	7.0	100.0	-2.0	98.0
O=S(=O)(c1cccc(Cl)c1)N1CCN(S(=O)(=O)c2ccc3c(c2)OCCO3)CC1	-9.7	x	x	x	x	x	x
CC1(N2CCCCC2)C(=O)c2ccccc2C1=O	-2.8	138.0*	106.0	0.0	106.0	2.0	103.0
COc1ccc(/C=C/c2cc(C(=O)O)c3ccccc3n2)cc1	10.3	84.0	89.0	-24.0	x	x	x
O=C(NCCCN1CCCC1)c1cc(Sc2ccc(F)cc2)nc2ccccc12	0.4	133.0*	122.0	1.0	125.0	13.0	104.0
COc1ccc(-n2c(=O)c3ccccc3c3ccccc3c2=O)cc1	12.6	97.0	99.0	-3.0	x	x	x
CN(C)c1nc(N/N=C/c2ccccc2O)nc(Nc2ccc(F)cc2)n1	-5.2	110.0	140.0*	23.0	108.0	-8.0	104.0
CCNC(=O)COC(=O)c1cccc(Br)c1	7.0	38.0*[inhibitor]	39.0*[inhibitor]	-13.0	102.0	-6.0	98.0
COC(=O)CCCC(=O)N1CCCC(N(C)CCc2ccccc2)C1 (centres undefined)	-3.4	106.0	108.0	8.0	x	x	x
C=C(C)C(=O)Nc1cccc(C2=NOC3(C2)C[C@@H](C(N)=O)N(C(=O)/C=C/C=C/C)C3)c1 (some centres undefined)	-136.3	68.0*[inhibitor]	70.0	-37.0	90.0	-46.0	86.0
COc1cc(C(Nc2ccc(S(=O)(=O)NCC3CCCO3)cc2)C(=O)NC(C)(C)C)cc(OC)c1OC (centres undefined)	-1.0	129.0*	121.0	30.0	102.0	1.0	99.0
COC(=O)CSc1nc(SCc2ccccc2Cl)nc2c1CCCC2	-0.9	92.0	95.0	-3.0	x	x	x
Cc1ccc(C(=O)N(Cc2cccnc2)Cc2cc3cc(C)ccc3n3nnnc23)cc1	5.2	98.0	95.0	-4.0	x	x	x
SMILES	UBC13 inh	MEKK3 PB1 HTS	MEKK2wt PB1 HTS	MEKK2 mut-MEK5	MEKK2wt confirm	MEKK2mut confirm	MEKK3 confirm
COc1cc(C(=O)OC2CSCC2NC(=O)c2ccccc2)cc(OC)c1OC (centres undefined)	10.5	101.0	91.0	-7.0	x	x	x
COc1ccc(NC(=O)CSCC(=O)N2c3ccccc3CCc3ccccc32)cc1	9.6	148.0*	100.0	-1.0	101.0	-1.0	99.0
Cc1ccc2[nH]c(C(=O)NCCN3CCCC3)cc2c1	6.6	109.0	137.0*	9.0	110.0	-6.0	98.0
CCOc1ccc(-n2c(SCc3cc(=O)oc4cc(C)c(C(C)C)cc34)nnc2-c2cccnc2)cc1	-0.3	128.0*	102.0	0.0	107.0	5.0	107.0
O=C(COC(=O)c1ccccc1)Nc1ccccc1Br	7.3	46.0*[inhibitor]	54.0*[inhibitor]	-16.0	41.0	-29.0	85.0
Nc1nc2ccccc2cc1S(=O)(=O)c1ccccc1	28.1	117.0	97.0	1.0	x	x	x
CC1CCCN(Cc2c(O)ccc3c(=O)c(-c4nc5ccccc5s4)c(N)oc23)C1 (centres undefined)	19.5	111.0	161.0*	25.0	155.0	30.0	104.0
Clc1cccc(CNCCCSc2ncccn2)c1	-2.0	114.0	139.0*	27.0*	126.0	19.0	111.0
CCC(=O)Oc1ccc(C(=O)Nc2c[nH]c(=O)[nH]c2=O)cc1	1.5	69.0*[inhibitor]	92.0	-1.0	97.0	-5.0	103.0
CCN(CC)S(=O)(=O)c1ccc(C)c(NC(=O)COc2ccc3c(C)cc(=O)oc3c2)c1	16.5	106.0	86.0	15.0	x	x	x
O=C(CSc1ccc(-c2cccs2)nn1)NCCc1ccccc1	-7.3	110.0	105.0	4.0	x	x	x
CCc1ccc[n+](-c2[nH]c(=O)sc2/C=N/N=C(\[O-])c2cccnc2)c1	-16.7	97.0	96.0	-1.0	x	x	x
Cc1cc(C(=O)NNc2ccc(F)cc2F)no1	-7.6	83.0	89.0	-22.0	x	x	x
OCCNC(=S)NCCc1ccccc1	4.3	132.0*	109.0	0.0	100.0	0.0	100.0
O=C(CCN1C(=O)/C(=C\c2ccccc2)SC1=S)NNC(=O)c1ccccc1O	-11.5	97.0	97.0	-2.0	x	x	x
Brc1ccc(-c2csc(/N=C/N3CCCC3)n2)cc1	-6.2	102.0	98.0	0.0	x	x	x
COc1ccc(CN(C)C(C)C(=O)Nc2ccc([N+](=O)[O-])cc2Cl)cc1OC (centres undefined)	7.1	113.0	116.0	18.0	x	x	x
O=C(O)c1cc(Cl)c(Cl)cc1C(=O)NCc1ccco1	-0.6	106.0	105.0	1.0	x	x	x
Nc1nc(C(c2ccccc2)c2ccccc2)cs1	3.6	98.0	97.0	-2.0	x	x	x
O=C(O)c1ccccc1Oc1ccc(Oc2ccccc2)cc1	6.3	106.0	106.0	2.0	x	x	x
COc1ccc(S(=O)(=O)Nc2ccccc2OC)cc1N=Nc1c(O)[nH]c(=S)[nH]c1=O	-189.0	x	x	x	x	x	x
[O-][n+]1c2ccccc2cc2ccccc21	-0.5	x	x	x	x	x	x
Cc1ccccc1NS(=O)(=O)c1cc(C(=O)NCc2ccncc2)ccc1Cl	4.6	97.0	102.0	5.0	x	x	x
COc1ccc(-n2c(=O)c3ccccc3n(CC(=O)Nc3cccc(OC)c3)c2=O)cc1	9.8	50.0*[inhibitor]	62.0	-16.0	103.0	6.0	106.0

Source: PubChem
